Assay outcomes deposited in PubChem by Broad Institute.
BL2 CD40 inh – inhibitors of CD40-induced NF-kB signaling, primary screen, BL2 cells, luciferase reporter, single point. CD40L-induced, 4 h. inhibition, % at 10 µM. actives 0.94% (n = 83,000). AID 1053188, 2014;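 active means mean inhibition of at least 50% with a set share of replicates also reaching that level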;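 further: 0% = neutral control wells and 100% = IKK inhibitor VII at 50 µM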
Active calls of the source: *; [ ] = dose if it differs, or a comment. This excerpt belongs to a sample that is enriched for hits.

SMILES	BL2 CD40 inh
CO[C@@H]1CN(C)C(=O)c2cc(NC(=O)c3cc(C)on3)ccc2OC[C@H](C)N(C(=O)C2CC2)C[C@H]1C	-3
C[C@@H](NC(=O)[C@@H]1[C@@H](CO)[C@@H]2Cn3c(cccc3=O)[C@@H]2N1Cc1cccnc1)c1ccccc1	4[25 µM]
CN1[C@@H]2c3ccc(C4=CCCC4)c(=O)n3C[C@H]1[C@H](CO)[C@H]2C(=O)N1CCOCC1	-1[25 µM]
C[C@@H]1CN(C)C(=O)c2cccc(N)c2O[C@@H]1CN(C)C	12
O=C(Nc1ccc2c(c1)OCCO2)c1cc2ccccc2o1	33
Cn1ncc2c(N3CCOCC3)ncnc21	7
O=C(Cc1ccccn1)N1CC(=O)N2[C@H](C1)[C@H](c1ccc(C#CC3CCCC3)cc1)[C@@H]2CO	1
COc1ccc2c3c([nH]c2c1)[C@@H](CO)N(S(=O)(=O)c1cn(C)cn1)CC31CCN(Cc2ccccc2Cl)CC1	-3[25 µM]
O=S(=O)(CCS(=O)(=O)c1ccccc1)c1ccccc1	2
COc1ccc2c3c(n(C)c2c1)[C@@H](CO)N(C(=O)CN(C)C)CC31CN(Cc2nccs2)C1	3[25 µM]
COc1ccc(-c2cc(C(=O)N3CCCC3)c3ccccc3n2)cc1	-57
N#C[C@@H]1[C@H](c2ccc(C3=CCCCC3)cc2)[C@H](CO)N1C(=O)Nc1ccccc1F	-14[25 µM]
COc1cc2c(cc1OC)C(=O)C(Br)CC2 (stereo not given)	100*
COc1cccc(-c2ccc([C@@H]3[C@H]4CNCC(=O)N4[C@H]3CO)cc2)c1	-22[25 µM]
COc1ccccc1CN1[C@H](CO)[C@H]2c3ccccc3N(C(=O)c3ccc(F)cc3)C[C@H]21	0[25 µM]
COC(=O)Nc1nc2ccc(Br)cc2s1	-9
COc1ccc(NC(=O)N2[C@@H]3CNC[C@H]2C3c2ccc(-c3ccc(F)cc3)cc2)cc1 (stereo not given in full)	-15
C[C@H]1CN([C@@H](C)CO)C(=O)c2c(c3ccccc3n2C)-c2ccccc2CO[C@H]1CN(C)S(=O)(=O)c1cn(C)cn1	-1[25 µM]
CC[C@@H]1C/C=C\CCNC(=O)CCC(=O)N1	-6[25 µM]
COCC(=O)N1[C@@H]2c3ccc(/C=C/c4ccccc4)c(=O)n3C[C@H]1[C@H](CO)[C@H]2C(=O)N1CCOCC1	4[25 µM]
Cc1ccc(NC(=O)CNC(=O)c2cccc(C)c2)nc1	58*
C/C=C/c1ccc([C@@H]2[C@H](CO)N(C(=O)CN(C)C)C23CN(C(=O)C2CCOCC2)C3)cc1	-10[25 µM]
N#C[C@@H]1[C@H](c2ccc(C#Cc3cccc(F)c3)cc2)[C@@H](CO)N1C(=O)C1CCC1	99*
N#C[C@@H]1[C@@H](c2ccc(C#Cc3cccc(F)c3)cc2)[C@@H](CO)N1C(=O)C1CC1	3
COc1ccc2cc3c(N)nn(C(=O)Cc4c[nH]c5ccccc45)c3nc2c1	77*
SMILES	BL2 CD40 inh
N#C[C@H]1[C@H](c2ccc(C#Cc3ccccc3F)cc2)[C@H](CO)N1C(=O)C1CC1	63*[25 µM]
COc1ccc(NC(=O)N2C[C@H]3[C@@H](c4ccccc42)[C@H](CO)N3C(=O)C2CC2)cc1	-12[25 µM]
Cc1cccnc1Nc1ncnc(N)c1[N+](=O)[O-]	3
O=C(Nc1ccc(F)cc1)N1CCC(c2nc3c(nnn3Cc3cccc(Cl)c3)c(=O)[nH]2)CC1	69*
CCCCC[C@H](O)/C=C/[C@@H]1[C@@H](C/C=C\CCCC(=O)OC)[C@@H](O)C[C@H]1O	45*
CN1CCN(Cc2nc3ccccc3c(=O)n2Cc2nc(-c3ccc4ccccc4c3)cs2)CC1	60*
COc1ccc(S(=O)(=O)N(C)C[C@@H]2OCCCC[C@H](C)Oc3ccc(NC(=O)Nc4ccc(F)cc4)cc3C(=O)N([C@H](C)CO)C[C@H]2C)cc1	-4
C[C@H]1CN([C@@H](C)CO)C(=O)c2ccccc2-c2ccccc2CO[C@@H]1CN(C)C(=O)c1cc(Cl)cc(Cl)c1	15[25 µM]
Cc1cc(C(=O)CN2C(=O)c3ccccc3S2(=O)=O)c(C)n1CC1CCCO1 (stereo not given)	13
O=C(C[C@@H]1C[C@@H]2c3cc(NC(=O)c4ccc5c(c4)OCO5)ccc3O[C@@H]2[C@H](CO)O1)NC1CCCCC1	-2[25 µM]
COc1ccc(CN(C)C[C@H]2Oc3c(NS(C)(=O)=O)cccc3C(=O)N([C@@H](C)CO)C[C@H]2C)cc1	-13
COc1ccccc1CNC(=O)C[C@H]1C[C@@H]2c3cc(NS(=O)(=O)c4ccc(F)cc4)ccc3O[C@@H]2[C@@H](CO)O1	6[25 µM]
CCN(Cc1ccccc1)S(=O)(=O)c1ccc(C(=O)N(CCCN(C)C)c2nc3cc4c(cc3s2)OCCO4)cc1	16
CCCC#Cc1ccc([C@H]2[C@@H](CO)N(C(C)=O)[C@H]2CNC(=O)C2CCCC2)cc1	3
C[C@H](CO)N1C[C@H](C)[C@@H](CN(C)Cc2ccc3c(c2)OCO3)Oc2ccc(NC(=O)Nc3ccc(C(F)(F)F)cc3)cc2C1=O	13
COc1ccc2c3c(n(C)c2c1)[C@H](CO)N(C(=O)Nc1ccc(F)cc1)CC31CCN(C(=O)Nc2ccc(F)cc2F)CC1	68*[25 µM]
O=C(NCC[C@H]1CC[C@H](NC(=O)c2ccccc2F)[C@H](CO)O1)c1cnccn1	-4[25 µM]
N#C[C@H]1[C@@H](c2ccc(C#Cc3cccc(F)c3)cc2)[C@H](CO)N1C(=O)C1CCCC1	-6
CCc1cnc(N2[C@@H](C#N)[C@@H](c3ccc(C#CCC4CCCC4)cc3)[C@@H]2CO)s1	16[25 µM]
C[C@@H]1CN([C@@H](C)CO)C(=O)c2c(c3ccccc3n2C)-c2ccccc2CO[C@H]1CN(C)Cc1ccccc1	49*
C[C@H]1CN([C@@H](C)CO)C(=O)c2cccc(NS(=O)(=O)c3ccc(Cl)cc3)c2O[C@@H]1CN(C)Cc1ccc(C(=O)Nc2ccccc2N)cc1	-55[25 µM]
N#C[C@@H]1[C@@H](c2ccc(C#Cc3cccc(F)c3)cc2)[C@@H](CO)N1C(=O)C1CCCC1	-47
CCCCCN1C=CC(=C2C(=O)c3ccccc3C2=O)C=C1	81*
N#C[C@H]1[C@H](c2ccc(C#Cc3ccc(F)cc3)cc2)[C@@H](CO)N1C(=O)C1CCC1	54*[25 µM]
CCCC(=O)Nc1ccc(Br)c(Cl)c1	9
SMILES	BL2 CD40 inh
CCCNC(=O)[C@@H]1[C@@H](CO)[C@@H]2Cn3c(ccc(-c4ccc(OC)cc4)c3=O)[C@H]1N2CC	1[25 µM]
CCC(=O)N1[C@H](CO)[C@H](c2ccc(-c3ccc(F)cc3)cc2)[C@H]1CNC(C)=O	2
CN1c2ccc(-c3ccccc3)cc2[C@@H]2[C@@H](CCN2C(=O)c2ccccn2)[C@H]1CO	-4
CC1CC(C)(C)Nc2ccc(N=O)cc21 (stereo not given)	23
Cc1nn2c(NCCN(C)C)c3c(nc2c1-c1ccccc1)CCCC3	-78
COC(=O)/C=C/S(=O)(=O)c1ccc(NC(C)=O)cc1	106*
Cc1ccc(-c2cc(C(=O)NCc3ccco3)c3ccccc3n2)o1	-10
O=C(Cc1ccncc1)N1CC[C@@H]2[C@H]1c1cc(-c3ccccc3F)ccc1N[C@@H]2CO	-14[25 µM]
CO[C@H]1CN(C)C(=O)c2cc(NS(=O)(=O)c3cccc(Cl)c3)ccc2OC[C@H](C)NC[C@H]1C	-6[25 µM]
CC(=O)c1cc(-c2ccccc2)n(CCC(=O)NC2CCCCCCC2)c1C	2
C[C@H](NC(=O)C[C@@H]1C=C[C@H](NC(=O)c2cccnc2)[C@H](CO)O1)c1ccccc1	-1[25 µM]
Cc1noc(C)c1S(=O)(=O)Nc1ccc2c(c1)C(=O)N([C@@H](C)CO)C[C@@H](C)[C@@H](CN(C)Cc1ccc(C(=O)O)cc1)OCCCC[C@@H](C)O2	-2[25 µM]
